# Experimental data as given in PubChem BioAssay AID1851 (National Center for Advancing Translational Sciences (NCATS), 2009).
# “And” between values parts separate entries of the source, which are not always exact repeats. Identical values can stand only once. Hit rate of the full screen: of about 16,000 compounds, about 4,000 (25%) were called active. About 26% were inconclusive and are not listed. Calls come from the whole dose curve; as a rule, active = well fitted curve in the direction sought with a large enough effect; inconclusive = small, poorly fitted or top-dose-only effect, or effect the other way; inactive = no such curve, though single readings can be large or run the other way. The list is a sample of the results.
# Biological target: Cytochrome P450 2C9 (Homo sapiens) (UniProt P11712)
# Test: Cytochrome panel assay with activity outcomes
# Settings: recombinant CYP, pro-luciferin dealkylation, luminescence, p450-cyp2c9; series mostly up to 57.1 µM; activity, negative = inhibition: at the top concentration
# % is set by controls: 0 for no effect and ±100 for the full control effect.
# Cytochrome P450 2C9 (Homo sapiens), sequence (P11712 whole entry, looked up): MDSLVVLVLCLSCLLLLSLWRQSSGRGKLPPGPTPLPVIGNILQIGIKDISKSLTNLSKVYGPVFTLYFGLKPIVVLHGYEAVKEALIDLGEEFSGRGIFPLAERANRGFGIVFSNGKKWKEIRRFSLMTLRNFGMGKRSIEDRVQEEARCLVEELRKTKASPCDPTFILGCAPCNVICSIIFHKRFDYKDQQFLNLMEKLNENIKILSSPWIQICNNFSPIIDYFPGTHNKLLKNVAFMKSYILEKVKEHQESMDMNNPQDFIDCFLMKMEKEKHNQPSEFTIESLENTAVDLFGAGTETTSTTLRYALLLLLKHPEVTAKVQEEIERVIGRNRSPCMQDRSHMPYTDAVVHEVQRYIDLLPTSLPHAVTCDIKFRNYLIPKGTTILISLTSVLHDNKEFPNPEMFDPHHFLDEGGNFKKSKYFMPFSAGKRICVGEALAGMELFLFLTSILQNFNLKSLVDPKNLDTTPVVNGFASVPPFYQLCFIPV
Compound,"activity, negative = inhibition",AC50
CCN=C=NCCCN(C)C,-7.95% [at 11.4 µM] (inactive),
C[N+](C)(C)[C@H](Cc1c[nH]c(=S)[nH]1)C(=O)O,11.9% [at 11.4 µM] (inactive),
Ic1ccccc1CN[C@@H]1C2CCN(CC2)[C@H]1C(c1ccccc1)c1ccccc1,-10.7% (inactive),
CCSCC[C@H](N)C(=O)O,-1.99% [at 11.4 µM] (inactive),
Cn1cccc1CNCCc1ccccc1,-5.62% (inactive),
CCOC(=O)Cn1cc(C(=O)c2ccccc2F)c2ccccc21,,7.08 µM (active)
O=C(c1ccccc1F)c1cn(CC(=O)N2CCOCC2)c2ccccc12,,11.2 µM (active)
CC1(C)CCC2=C(O1)c1ccccc1C(=O)C2=O,,31.6 µM (active)
CC(C)CN1CC2(CCN(C(=O)c3ccncc3)CC2)C1,-1.27% (inactive),
O=C(c1cc(-c2ccccc2)nc2ccccc12)N1CCC2(CC1)OCCO2,,28.2 µM (active)
CNC(=S)NC1CC2CCCC(C1)N2CC(C)C (configuration not stated),-4.41% (inactive),
CC(C)[C@@]1(NC(=O)[C@@H]2C[C@H]3c4cccc5[nH]cc(c45)C[C@@H]3N(C)C2)O[C@@]2(O)[C@H]3CCCN3C(=O)[C@H](Cc3ccccc3)N2C1=O,,2.51 µM (active) and 6.31 µM (active)
CCOC(=O)[C@@H]1[C@@H]2c3ccccc3-c3ccccc3[C@H]2C[C@H]1O,29.6% [at 11.4 µM] (inactive),
S=P(C1CCCCC1)(C1CCCCC1)[C@H](c1cccnc1)N1CCCC1,-6.57% [at 11.4 µM] (inactive),
CN1CCN(c2ncc3ncc(=O)n(C)c3n2)CC1,-1.78% (inactive),
O=C(C[n+]1ccc2ccccc2c1)c1ccc2ccc3ccccc3c2c1,16.4% [at 11.4 µM] (inactive),
CN1C[C@H](C(=O)N[C@@]2(C)O[C@@]3(O)[C@H]4CCCN4C(=O)[C@@H](Cc4ccccc4)N3C2=O)C=C2c3cccc4[nH]cc(c34)C[C@@H]21,-17.2% [at 11.4 µM] (inactive),
O=C(Oc1ccccc1)N1CCC2(CCCN(Cc3ccccc3)C2)CC1,-8.8% (inactive),
COc1ccc(C[C@H]2c3cc(OC)c(OC)cc3CCN2C)cc1OC,-18.3% [at 25.6 µM] (inactive),
CC(C)[N+](C)(CCC(C(N)=O)(c1ccccc1)c1ccccc1)C(C)C,-15% [at 25.6 µM] (inactive),
COC[C@H]1OC(=O)c2coc3c2[C@@]1(C)C1=C(C3=O)[C@H]2CCC(=O)[C@@]2(C)C[C@H]1OC(C)=O,7.54% (inactive),
CS(=O)(=O)N1CCC2(CC1)CN(Cc1ccncc1)C2,,39.8 µM (active)
CO[C@@H](C)[C@](O)(C(=O)OCC1=CCN2CC[C@@H](O)[C@H]12)C(C)C,7.91% [at 25.6 µM] (inactive),
[N-]=[N+]=CC(=O)CC[C@H](N)C(=O)O,26.7% [at 11.4 µM] (inactive),
c1ccc(CN2CCCC3(CCNCC3)C2)cc1,-5.12% (inactive),

Compound,"activity, negative = inhibition",AC50
COc1ccc2[nH]c3c(c2c1)CCNC3,-4.54% (inactive),
OCc1cnc[nH]1,18.9% (inactive),
CC(C)Oc1cc(-n2c(=S)[nH]c3ccccc3c2=O)c(Cl)cc1Cl,,2.24 µM (active)
COC(=O)[C@@H]1[C@@H]2C[C@H]3c4[nH]c5cc(OC)ccc5c4CCN3C[C@@H]2C[C@H](OC(=O)/C=C\c2cc(OC)c(OC)c(OC)c2)[C@H]1OC,-29.1% [at 25.6 µM] (inactive),
CN1CCc2cc(O)cc3c2[C@H]1Cc1ccc(O)c(O)c1-3,inactive,
CC(C)NC(=O)N1CCC2(CC1)CCN(C(=O)Oc1ccccc1)CC2,12% (inactive),
O=C(O)/C=C(\CC(=O)O)C(=O)O,-16.9% [at 11.4 µM] (inactive),
CC(C)[C@@]1(NC(=O)[C@@H]2C[C@H]3c4cccc5[nH]cc(c45)C[C@@H]3N(C)C2)O[C@]2(O)[C@H]3CCCN3C(=O)[C@H](Cc3ccccc3)N2C1=O,,2.51 µM (active)
Oc1ccc2c3c1O[C@H]1c4c(c5ccccc5n4Cc4ccccc4)C[C@]4(O)[C@H](C2)N(CC2CC2)CC[C@@]314,-20.5% (inactive),
N[C@H](CCCP(=O)(O)O)C(=O)O,-3.94% (inactive),
CCCn1c(C)c(C(=O)c2ccc3ccccc3c2)c2ccccc21,6.27% (inactive),
C[C@H](N)c1cccc(Cl)c1Cl,-4.33% (inactive),
CC[N@+]1(C)CCC[C@@H](OC(=O)C(O)(c2ccccc2)c2ccccc2)C1,-7.68% [at 25.6 µM] (inactive),
COC1=CC(=O)O[C@@H](/C=C\c2ccccc2)C1,-17.6% [at 25.6 µM] (inactive),
C#C[C@@]1(O)CC[C@@H]2[C@@H]3CCC4=CC(=O)CC[C@@]4(C)[C@H]3CC[C@]21C,6.31% [at 25.6 µM] (inactive),
Oc1ccc2c3c1O[C@@H]1c4[nH]c5c(c4C[C@@]4(O)[C@@H](C2)N(CC2CC2)CC[C@]314)C[C@]1(O)[C@@H]2Cc3ccc(O)c4c3[C@@]1(CCN2CC1CC1)[C@H]5O4,12.7% (inactive),
Cc1ccccc1-c1cncnc1NCCc1cnc[nH]1,,1 µM (active)
C[C@H](N)Cc1c[nH]c2ccc(O)cc12,11.8% (inactive),
CC(C)c1nccn1Cc1ccc(Cl)cc1Cl,-23.6% [at 11.4 µM] (inactive),
O=C(COc1ccc2ccccc2c1)N1CCN(CC2CC3C=CC2C3)CC1 (configuration not stated),,17.8 µM (active)
C=C1CC[C@H](O)C/C1=C/C=C1\CCC[C@]2(C)[C@H]1CC[C@H]2[C@@H](C)CCCC(C)C,1.21% [at 25.6 µM] (inactive),
Cc1o[nH]c(=O)c1C[C@@H](N)C(=O)O,-14.3% (inactive),
C(=NC12CN3CN(CN(C3)C1)C2)c1cccs1,-20.8% (inactive),
COC(=O)c1[nH]c2ccc(Br)cc2c1NC(=O)Oc1ccccc1,,8.91 µM (active)
O=C(Nc1ccccc1)N1CCCC2(CCN(C(=O)Oc3ccccc3)CC2)C1,-17.9% (inactive),

Compound,"activity, negative = inhibition",AC50
c1ccc(CCN2CCOCC2)nc1,-0.553% [at 11.4 µM] (inactive),
O=C(O)[C@@H]1C[C@H]1[C@@H](NP(=O)(c1ccccc1)c1ccccc1)c1ccccc1,4.05% (inactive),
Cc1cc(OC(=O)CCCNC(=O)OC(C)(C)C)c2c3c(c(=O)oc2c1)CCC3,,11.2 µM (active)
C[C@]12CC[C@H]3c4ccc(O)cc4CC[C@@H]3[C@H]1CC[C@@H]2OC(=O)CCc1ccccc1,-8.07% [at 11.4 µM] (inactive),
COc1cc2c(cc1OC)[C@]13CC[N@+]4(C)CC5=CCO[C@H]6CC(=O)N2[C@@H]1[C@@H]6[C@@H]5C[C@]34O,-6.22% [at 11.4 µM] (inactive),
N[C@H](Cc1ccc2oc3cc(=O)c4ccccc4c-3nc2c1)C(=O)O,-13.7% [at 11.4 µM] (inactive),
C[C@@H](O)CN(CCN(C[C@@H](C)O)C[C@@H](C)O)C[C@@H](C)O.O=[N+]([O-])O.[Cu],,0.794 µM (active)
CC(=O)OCC1=C(C(=O)O)N2C(=O)[C@@H](N)[C@@H]2SC1,13% [at 25.6 µM] (inactive),
O=C1NC(=O)N(CCNc2ncc(C(F)(F)F)cc2Cl)C(=O)C1/C=N/OCc1c(F)cccc1Cl (configuration not stated),,0.794 µM (active)
O=c1c(O)c(-c2cc(O)c(O)c(O)c2)oc2cc(O)cc(O)c12,,12.6 µM (active) and 10 µM (active)
CC1=C(C)[N+](=O)C2(O)CCCCC2(C)N1[O-] (configuration not stated),32.8% (inactive),
CC[C@H](C(=O)[C@H](C)[C@H](O)[C@H](C)CCc1ccc(C)c(O)c1C(=O)O)[C@H]1O[C@](CC)([C@@H]2CC[C@@](O)(CC)[C@H](C)O2)C[C@H]1C,-8.1% [at 25.6 µM] (inactive),
O=C1CC[C@]2(O)[C@H]3Cc4ccc(O)c5c4[C@@]2(CCN3CC2CC2)[C@@H]1O5,24.4% [at 25.6 µM] (inactive),
NP(N)(=O)NC(=O)c1ccc(F)cc1,26.5% (inactive),
COc1cc2c(c(OC)c1OC)-c1ccc(O)c(=O)cc1[C@H](N)CC2,-1.6% [at 25.6 µM] (inactive),
COc1ccccc1CN1CCCC2(CCN(C(=O)Oc3ccccc3)CC2)C1,2.58% (inactive),
CCCN1CCO[C@@H]2c3cc(O)ccc3OC[C@H]21,inactive,
c1ccc([C@H]2CNCc3ccccc32)cc1,21.5% (inactive),
C=C1C(O)(c2ccccc2)C2CC[N+]1(C)CC2 (configuration not stated),35.1% (inactive),
C#CCN[C@@H](C)Cc1ccccc1,11.2% (inactive),
O=c1cc(-c2ccc(O)cc2)oc2cc(O)cc(O)c12,-49.1% [at 25.6 µM] (inactive),
NS(=O)(=O)C[C-]1C=C[CH]([Sb-]([Cl])([Cl])([Cl])([Cl])[Cl])C=C1.c1ccncc1 (configuration not stated),2.33% [at 11.4 µM] (inactive),
Brc1c(NC2=NCCN2)ccc2nccnc12,-26.3% (inactive),
N[C@@H](CP(=O)(O)O)C(=O)O,6.98% [at 11.4 µM] (inactive),
COc1cc2c3cc1Oc1cc(ccc1O)C[C@@H]1c4c(cc(OC)c(O)c4Oc4cccc(c4)C[C@H]3N(C)CC2)CC[N+]1(C)C,-0.825% [at 25.6 µM] (inactive),

Compound,"activity, negative = inhibition",AC50
O=C(Nc1cccc(C(F)(F)F)c1)c1cccn(Cc2ccc3c(c2)OC(F)(F)O3)c1=O,,3.16 µM (active)
CCCN1CCC[C@@H]2Cc3nc(N)ncc3C[C@H]21,-20.2% (inactive),
CC1(C)CCC(C)(C)c2c1ccc(O)c2Cc1c(O)ccc2c1C(C)(C)CCC2(C)C,-17.2% [at 11.4 µM] (inactive),
NCCCNCCSP(=O)(O)O,-9.99% (inactive),
CCN(CC)C1=NC(=[N+](CC)CC)c2ccccc21,-31.7% (inactive),
Clc1cncc(N2CCNCC2)n1,,2 µM (active)
O=C(O)C[C@H]1NCc2cc3ccccc3nc21,-0.422% [at 11.4 µM] (inactive),
COc1cc2c(cc1OC)[C@@]13CCN4C=C5CCO[C@H]6CC(=O)N2[C@@H]1[C@@H]6[C@H]5C[C@H]43,-3.46% [at 11.4 µM] (inactive),
N=C(N)c1ccc(-c2ccc(-c3ccc(C(=N)N)cc3)o2)cc1,19.5% [at 11.4 µM] (inactive),
CCNC(=S)NC1CC2CCCC(C1)N2Cc1ccco1 (configuration not stated),-3.86% (inactive),
CN1CCC(c2c[nH]c3ccc(O)cc23)CC1,-23.6% (inactive),
O=C(Oc1ccccc1)N1CCC2(CC1)CN(Cc1ccncc1)C2,,3.16 µM (active)
C[C@@H](Cc1cccc(C(F)(F)F)c1)NCCCc1ccccc1,-1.99% (inactive),
CN1CC[C@@]2(CCCN(C(=O)c3ccco3)C2)C1,5.65% (inactive),
O=C(O)CNC(=O)[C@@H](CS)Cc1ccccc1,28.1% (inactive),
O=C(Nc1cccc(F)c1)N1CC2(CCN(C(=O)Oc3ccccc3)CC2)C1,-10.4% (inactive),
N[C@H](Cc1c[nH]c2ccccc12)P(=O)(O)O,5.69% [at 11.4 µM] (inactive),
CN1C2CCC1CC(OC(=O)c1ccc(Cl)cc1)C2 (configuration not stated),0.397% (inactive),
CNC[C@H](O)c1ccc(O)c(OC)c1,-14.4% [at 25.6 µM] (inactive),
Cc1ccc(S(=O)(=O)N[C@@H](CCCCN)C(=O)CCl)cc1,-3.85% (inactive),
Cc1ccccc1-n1c(O)c(C=Nc2ccc(N(C)C)cc2)c(=O)[nH]c1=O,-24.5% (inactive),
CN1[C@@H](C[C@@H](O)c2ccccc2)CCC[C@@H]1C[C@H](O)c1ccccc1,-7.42% [at 25.6 µM] (inactive),
